Compound activity (PubChem)
Compounds with a hit are over-represented: about 15% of the library has one in this group of screens.
12-LOX inh – Primary qHTS assay for inhibitors of human arachidonate 12S-lipoxygenase (ALOX12): Round 2; Potency, µM (series often up to 108 µM), inactives show at the top dose activity change, negative = inhibition, usual class: inhibitors; Polyunsaturated fatty acid lipoxygenase ALOX12 (Homo sapiens), P18054; 580,000 compounds, 1.1% hits; purified 12hLO, xylenol orange hydroperoxide absorbance
Target sequence (P18054 whole entry, looked up): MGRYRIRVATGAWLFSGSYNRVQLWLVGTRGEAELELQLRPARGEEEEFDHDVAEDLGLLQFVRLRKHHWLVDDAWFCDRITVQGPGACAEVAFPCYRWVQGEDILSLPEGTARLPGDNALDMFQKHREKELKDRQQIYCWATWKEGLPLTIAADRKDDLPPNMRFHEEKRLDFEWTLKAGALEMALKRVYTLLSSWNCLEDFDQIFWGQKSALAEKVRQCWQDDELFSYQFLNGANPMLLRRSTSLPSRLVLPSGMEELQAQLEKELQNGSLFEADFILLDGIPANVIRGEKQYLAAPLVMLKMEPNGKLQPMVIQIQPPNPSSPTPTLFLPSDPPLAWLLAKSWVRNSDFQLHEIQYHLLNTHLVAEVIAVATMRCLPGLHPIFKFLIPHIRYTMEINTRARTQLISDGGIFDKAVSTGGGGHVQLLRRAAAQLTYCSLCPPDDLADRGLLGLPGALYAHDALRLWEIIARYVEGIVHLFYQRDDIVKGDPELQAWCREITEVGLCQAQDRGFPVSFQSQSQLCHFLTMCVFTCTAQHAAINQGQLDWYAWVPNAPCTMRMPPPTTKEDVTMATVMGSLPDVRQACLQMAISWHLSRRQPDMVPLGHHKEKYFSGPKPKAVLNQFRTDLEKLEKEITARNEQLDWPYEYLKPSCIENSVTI
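Purified human 12hLO at 150 nM in 25 mM Hepes, 0.01% Triton X-100, pH 7.0, preincubated 15 min at room temperature with compound. Reaction started with 40 uM arachidonic acid, 30 min at room temperature. Hydroperoxide measured by Fe-xylenol orange, 573/405 nm absorbance ratio.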
Gal4-VP16 FLuc – VP16 counterscreen qHTS for inhibitors of ROR gamma transcriptional activity. Drosophila S2 Gal4-VP16 UAS-luciferase, luminescence, 20 h. Potency, µM (series often up to 53.6 µM), for inactives: top-dose activity, negative = inhibition, actives largely listed as inhibitors. 310,000 compounds, 3.5% hits. AID 2546, 2010;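 further: Gal4-VP16 expression switched on by copper sulfate through the metallothionein promoter; nearly all actives have a fitted effect of over 50% in size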
RORg inh – qHTS for inhibitors of ROR gamma transcriptional activity; Nuclear receptor ROR-gamma (Mus musculus), P51450; Drosophila S2 Gal4-RORgamma UAS-luciferase reporter, 20 h; Potency, µM (titrated, usually from 53.6 µM), for inactives: at the top dose activity change, negative = inhibition, hits mostly inhibitors; 310,000 compounds, 5.4% hits; AID 2551, 2010; further: nearly all actives have a fitted effect of over 60% in size
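Drosophila Schneider cells stably carrying a metallothionein-driven Gal4 DBD–ROR gamma fusion and a UAS-Photinus luciferase reporter were exposed to compound for 1 hr, then induced with copper sulfate (700 uM final) for 20 hr at ambient temperature before luminescence reading.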
ELG1 DNA repair – qHTS screen for small molecules that inhibit ELG1-dependent DNA repair in human embryonic kidney (HEK293T) cells expressing luciferase-tagged ELG1; Potency, µM (series often up to 46.1 µM), inactives show at the top dose activity change, negative = inhibition, hits mostly inhibitors; AID 504467, 2011; HEK293T ELG1-luciferase reporter, luminescence, 16 h; DNA damage induced by 5-fluorouridine; 330,000 compounds, 2.3% hits; further: nearly all actives have a fitted effect of over 55% in size
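Step one: seed 2,000 cells per well. Step two: pin-transfer compound or DMSO alongside 5-fluorouridine. Step three: incubate 16 hr, 37 °C, 5% CO2. Step four: add ONE-Glo, wait 30 min, read luminescence.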
TDP1 cell noCPT – qHTS for Inhibitors of human tyrosyl-DNA phosphodiesterase 1 (TDP1): qHTS in cells in absence of CPT | DT40 Tdp1-/- hTDP1 cells, no CPT, ATP luminescence, 48 h | Potency, µM (series often up to 46.2 µM), for the others: top-dose activity change, negative = growth inhibition, hits mostly inhibitors | 420,000 compounds, 15% hits; further: nearly all actives have a fitted effect of over 55% in size
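Compound effects on proliferation are scored in DT40 Tdp1-/-;hTDP1 cells in the absence of CPT. ATP levels (CellTiter-Glo luminescence) are recorded after a ≥48 hr, 37 °C incubation.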
TDP1 cell CPT – qHTS for Inhibitors of human tyrosyl-DNA phosphodiesterase 1 (TDP1): qHTS in cells in presence of CPT. chicken DT40 Tdp1-/-;hTDP1 cells + 20 nM CPT, ATP luminescence, 48 h. Potency, µM (doses to about 46.2 µM), for inactives: top-dose activity change, negative = growth inhibition, actives largely listed as inhibitors. 420,000 compounds, 12% hits. AID 686979, 2013; further: nearly all actives have a fitted effect of over 55% in size
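Chicken DT40 Tdp1-/- cells stably complemented with human TDP1 were seeded at 400 cells/well in medium containing 20 nM camptothecin, exposed to pin-transferred compounds, and grown at 37 °C for at least 48 hr. Viability was read as ATP luminescence.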
The depositor's hits bear a star; u = inconclusive; x = no result shown; [ ] = dose if it differs, or a comment. The call rests on the fitted dose curve; in most records, active means well fitted curve in the direction sought with a large enough effect; inconclusive means small, poorly fitted or top-dose-only effect, or another doubt; inactive means no such curve, though single readings can be large; an effect the other way counts as inactive or inconclusive. On the % scale 0 is the no-effect control and ±100 the full control effect; potency means the concentration at half of the fitted maximal effect.

SMILES	12-LOX inh	Gal4-VP16 FLuc	RORg inh	ELG1 DNA repair	TDP1 cell noCPT	TDP1 cell CPT
Cc1ccc(C2CCN(C(=O)c3cnn(-c4cccc(Cl)c4)c3C3CCN(C(=O)OC(C)(C)C)CC3)C2)cc1 (centres undefined)	-21%	x	x	x	7.3µM*	13µM*
Fc1ccccc1/C=N/Nc1nc(-c2ccccn2)nc2ccccc12	x	0.5µM*	0.25µM*	u	x	x
COc1ccc(NC(=S)NNC(=O)c2ccccc2OC(F)F)cc1	-2%	-8%	13µM*	-10%	18µM*	13µM*
CCN(C(=O)CSc1nc2ccccc2n1Cc1cc(C)ccc1C)c1ccccc1	-17%	x	x	x	23µM*	16µM*
Cc1cccc(C(=O)NC(=S)Nc2ccc(N3CCOCC3)cc2)c1	45µM*	7.1µM*	4µM*	-5%	u	u
Cc1ccc(Sc2cnc(N)nc2C)cc1	1%	2%	2%	-6%	16µM*	u
Cn1nc([N+](=O)[O-])nc1Sc1cccc2cccnc12	-25%	18µM*	11µM*	u	21µM*	6.5µM*
Cc1ccc(/C=C2/NC(=O)N(Cc3ccccc3)C2=O)s1	-2%	-8%	-17%	u	-19%	u
O=C(c1ccco1)N1N=C(c2ccc3nccnc3c2)CC1c1ccccc1 (centres undefined)	6%	24%	36%	-8%	18µM*	u
CCNC(=O)c1cc2c(c(-c3cccc(-c4cccnc4)c3)n1)[C@H](CCO)N(S(C)(=O)=O)C2	-14%	x	x	x	4.1µM*	4.6µM*
N#Cc1cc([N+](=O)[O-])ccc1NC(=O)COC(=O)C1CC2CCCC(C1)C2=O (centres undefined)	4%	x	x	9.2µM*	u	-10%
CCN(CC)S(=O)(=O)c1cc(C(=O)Nc2cc(C)on2)ccc1Cl	-5%	-5%	-6%	16µM*	u	-27%
C/C(=N/O)c1cnn(-c2ccccc2)c1C	36%	x	x	x	x	x
O=C1Nc2ccccc2C1(O)c1c[nH]c2ccccc12 (centres undefined)	4%	x	x	x	x	x
O=C(NCc1ccccn1)C1CCN(C(=O)c2cc3sccc3n2Cc2ccc(F)cc2)CC1	-2%	-10%	5%	21µM*	23µM*	u
CC(=O)Nc1cccc(C(=O)OC(C)C(=O)N2CCc3ccccc32)c1 (centres undefined)	-16%	x	x	3%	4.1µM*	29µM*
Cn1nc(C(=O)Nc2c(-c3ccccc3)nc3sccn23)c2ccccc2c1=O	0%	u	10µM*	6%	13µM*	21µM*
COC(=O)c1[nH]c(=O)c2ccccc2c1O	x	-5%	-13%	16%	0%	2.6µM*
Cc1ccc(-c2csc3ncnc(Oc4ccc5c(C)cc(=O)oc5c4)c23)cc1	15%	-13%	22%	18µM*	u	18µM*
O=Cc1cccc(-c2ccc(O)cc2)c1	3%[12.5 µM]	x	x	x	x	x
COC(=O)CCC(=O)Nc1ccc(NC(=O)CCC(=O)OC)cc1	139%	5%	-35%	12%	-8%	-14%
CCCCN(C(=O)c1ccc(N2CCCC2=O)cc1)c1c(N)n(CCC)c(=O)[nH]c1=O	17%	x	x	7%	6.5µM*	-15%
CN1C(=O)CCCCC1C(=O)N1CCc2ccccc2C1 (centres undefined)	12%	x	x	x	x	x
O=C(CCc1c[nH]c2ccccc12)NCCc1ccc(Cl)cc1	-14%	0%	39%	-1%	-6%	3%
C/C=C\C=C\C(=O)Nc1cccc(C2=NOC3(C2)C[C@@H](C(N)=O)N(C(=O)C(c2ccccc2)c2ccccc2)C3)c1 (some centres undefined)	8.9µM*	29%	u	1%	u	u
SMILES	12-LOX inh	Gal4-VP16 FLuc	RORg inh	ELG1 DNA repair	TDP1 cell noCPT	TDP1 cell CPT
CC(C)C[C@H]1CN([C@@H](Cc2ccccc2)CN2CCC[C@H]2CN2C(=O)C(=O)NC[C@@H]2Cc2ccc(O)cc2)C(=O)C(=O)N1CCc1ccccc1	-8%	x	x	x	u	u
Cc1onc(-c2c(F)cccc2Cl)c1C(=O)Nc1nnc(-c2ccccc2)s1	0%	u	14µM*	-18%	-29%	u
C=CC[C@H](CC(=O)N(CCO)Cc1ccccc1)C(=O)N[C@H](COC(=O)[C@@H](CC=C)CC(=O)OC(C)(C)C)Cc1ccccc1	-1%	x	x	u	13µM*	15µM*
CCC(Oc1ccccc1)C(=O)N1CCN(Cc2cc(=O)n3nc(-c4cccc(C)c4)sc3n2)CC1 (centres undefined)	-15%	x	x	x	23µM*	u
COc1ccc(C(=O)N2CCC3(CC2)Cc2ccccc2NC3=O)cc1	105%	x	x	x	x	x
COCCNc1nc2c(c(=O)n(C)c(=O)n2C)n1CCCc1ccccc1	-45%	x	x	x	10µM*	15µM*
CCC(=O)N1Cc2cc(C(=O)N(C)C)nc(-c3cccc(-c4cncnc4)c3)c2[C@@H]1CCO	-2%	x	x	x	-5%	0%
O=S(=O)(Cc1ccccc1)N1CCN(c2nc(-c3cccs3)nc3ccccc23)CC1	x	x	x	x	13µM*	u
C=CCOc1c(Br)cc(CNn2nnnc2N)cc1OC	8%	-1%	35%	-7%	7.3µM*	-20%
O=C(Nc1c(F)cc(F)cc1Br)c1ccco1	-13%	-29%	u	17%	-3%	11%
Cc1cc2ccccn2c1C(=O)c1ccc(-c2ccccc2)cc1	0%	x	x	x	x	x
